Among the data in paper PMC11006913 are binding signal values, retold here.

Experiment in all cases: PBM; 200 nM protein, PBS
What all share (conditions): dsDNA, one strand shown

For test [1], the target named is T1, SIX6 (Homo sapiens, UniProt O95475 114-200, L167I).
T1 sequence: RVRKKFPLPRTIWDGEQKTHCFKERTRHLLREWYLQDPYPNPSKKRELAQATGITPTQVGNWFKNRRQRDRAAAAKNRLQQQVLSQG

Test [2] has as its target T2, SIX6 (Homo sapiens, UniProt O95475 114-200, L143V).
T2 sequence: T1 sequence with L30V, I54L

Test [3] deals with T3, SIX6 (Homo sapiens, UniProt O95475 114-200, H141N).
T3 sequence: T1 sequence with H28N, I54L

In test [4] the target is T4, SIX6 (Homo sapiens, UniProt O95475 114-200, T165P).
T4 sequence: T1 sequence with T52P, I54L

For test [5], the target named is T5, SIX6 (Homo sapiens, UniProt O95475 114-200, L167M).
T5 sequence: T1 sequence with I54M

For test [6], the target named is T6, SIX6 (Homo sapiens, UniProt O95475 114-200, L143M).
T6 sequence: T1 sequence with L30M, I54L

Test [7] concerns the target T7, SIX6 (Homo sapiens, UniProt O95475 114-200, L143I).
T7 sequence: T1 sequence with L30I, I54L

For test [8], the target named is T8, SIX6 (Homo sapiens, UniProt O95475 114-200, T165G).
T8 sequence: T1 sequence with T52G, I54L

Test [9] has as its target T9, SIX6 (Homo sapiens, UniProt O95475 114-200, T139Q).
T9 sequence: T1 sequence with T26Q, I54L

In test [10] the target is T10, SIX6 (Homo sapiens, UniProt O95475 114-200, T165A).
T10 sequence: T1 sequence with T52A, I54L

Test [11] addresses T11, SIX6 (Homo sapiens, UniProt O95475 114-200, L167V).
T11 sequence: T1 sequence with I54V

The target of test [12] is T12, SIX6 (Homo sapiens, UniProt O95475 114-200).
T12 sequence: T1 sequence with I54L

Test [13] deals with T13, SIX6 (Homo sapiens, UniProt O95475 114-200, T165I).
T13 sequence: T1 sequence with T52I, I54L

Changes are numbered by the printed parent chain.

AGGCCCCG: the binding signal with SIX6 [1] is 8.89 upbm affinity estimate (log intensity, higher = more binding, comparable within an allelic series); in the test with SIX6 [2] it was 8.82 upbm affinity estimate (log intensity, higher = more binding, comparable within an allelic series); with SIX6 [3] it was 8.69 upbm affinity estimate (log intensity, higher = more binding, comparable within an allelic series); with SIX6 [4], 8.87 upbm affinity estimate (log intensity, higher = more binding, comparable within an allelic series); with SIX6 [5], 8.92 upbm affinity estimate (log intensity, higher = more binding, comparable within an allelic series); in the test with SIX6 [6], 8.79 upbm affinity estimate (log intensity, higher = more binding, comparable within an allelic series). Besides, the binding signal is 8.8 upbm affinity estimate (log intensity, higher = more binding, comparable within an allelic series) with SIX6 [7]; 8.83 upbm affinity estimate (log intensity, higher = more binding, comparable within an allelic series) with SIX6 [8]; 8.79 upbm affinity estimate (log intensity, higher = more binding, comparable within an allelic series) with SIX6 [9]; 8.77 upbm affinity estimate (log intensity, higher = more binding, comparable within an allelic series) in the test with SIX6 [10]; 8.67 upbm affinity estimate (log intensity, higher = more binding, comparable within an allelic series) with SIX6 [11]; 8.75 upbm affinity estimate (log intensity, higher = more binding, comparable within an allelic series) with SIX6 [12]. The binding signal with SIX6 [13] was 8.82 upbm affinity estimate (log intensity, higher = more binding, comparable within an allelic series).

For the sequence CGGCCTTC, the binding signal with SIX6 [1] was 8.62 upbm affinity estimate (log intensity, higher = more binding, comparable within an allelic series); with SIX6 [2], 8.87 upbm affinity estimate (log intensity, higher = more binding, comparable within an allelic series); with SIX6 [3], 8.82 upbm affinity estimate (log intensity, higher = more binding, comparable within an allelic series); in the test with SIX6 [4] it was 9 upbm affinity estimate (log intensity, higher = more binding, comparable within an allelic series); with SIX6 [5], 8.83 upbm affinity estimate (log intensity, higher = more binding, comparable within an allelic series); with SIX6 [6], 8.77 upbm affinity estimate (log intensity, higher = more binding, comparable within an allelic series). Moreover, the binding signal was 8.94 upbm affinity estimate (log intensity, higher = more binding, comparable within an allelic series) with SIX6 [7]; 8.84 upbm affinity estimate (log intensity, higher = more binding, comparable within an allelic series) with SIX6 [8]; 8.59 upbm affinity estimate (log intensity, higher = more binding, comparable within an allelic series) in the test with SIX6 [9]; 8.81 upbm affinity estimate (log intensity, higher = more binding, comparable within an allelic series) in the test with SIX6 [10]; 8.94 upbm affinity estimate (log intensity, higher = more binding, comparable within an allelic series) with SIX6 [11]; 8.77 upbm affinity estimate (log intensity, higher = more binding, comparable within an allelic series) in the test with SIX6 [12]. Also, the binding signal with SIX6 [13] is 8.7 upbm affinity estimate (log intensity, higher = more binding, comparable within an allelic series).

On to CCGGCGCC, for which the binding signal is 8.8 upbm affinity estimate (log intensity, higher = more binding, comparable within an allelic series) with SIX6 [1]; 8.98 upbm affinity estimate (log intensity, higher = more binding, comparable within an allelic series) in the test with SIX6 [2]; 8.96 upbm affinity estimate (log intensity, higher = more binding, comparable within an allelic series) with SIX6 [3]; 9.05 upbm affinity estimate (log intensity, higher = more binding, comparable within an allelic series) with SIX6 [4]; 9 upbm affinity estimate (log intensity, higher = more binding, comparable within an allelic series) in the test with SIX6 [5]; 8.85 upbm affinity estimate (log intensity, higher = more binding, comparable within an allelic series) with SIX6 [6]. The binding signal was 9.03 upbm affinity estimate (log intensity, higher = more binding, comparable within an allelic series) with SIX6 [7]; 8.96 upbm affinity estimate (log intensity, higher = more binding, comparable within an allelic series) with SIX6 [8]; 8.96 upbm affinity estimate (log intensity, higher = more binding, comparable within an allelic series) with SIX6 [9]; 8.98 upbm affinity estimate (log intensity, higher = more binding, comparable within an allelic series) with SIX6 [10]; 8.96 upbm affinity estimate (log intensity, higher = more binding, comparable within an allelic series) with SIX6 [11]; 9.02 upbm affinity estimate (log intensity, higher = more binding, comparable within an allelic series) with SIX6 [12]. Further, the binding signal in the test with SIX6 [13] was 8.9 upbm affinity estimate (log intensity, higher = more binding, comparable within an allelic series).

Turning to ATACACCA, the binding signal is 10.4 upbm affinity estimate (log intensity, higher = more binding, comparable within an allelic series) in the test with SIX6 [1]; 10.1 upbm affinity estimate (log intensity, higher = more binding, comparable within an allelic series) in the test with SIX6 [2]; 10.6 upbm affinity estimate (log intensity, higher = more binding, comparable within an allelic series) with SIX6 [3]; 9.67 upbm affinity estimate (log intensity, higher = more binding, comparable within an allelic series) with SIX6 [4]; 10.2 upbm affinity estimate (log intensity, higher = more binding, comparable within an allelic series) with SIX6 [5]; 10.4 upbm affinity estimate (log intensity, higher = more binding, comparable within an allelic series) in the test with SIX6 [6]. The binding signal with SIX6 [7] was 10.2 upbm affinity estimate (log intensity, higher = more binding, comparable within an allelic series); in the test with SIX6 [8] it was 10.8 upbm affinity estimate (log intensity, higher = more binding, comparable within an allelic series); with SIX6 [9] it was 10.8 upbm affinity estimate (log intensity, higher = more binding, comparable within an allelic series); with SIX6 [10] it was 10.6 upbm affinity estimate (log intensity, higher = more binding, comparable within an allelic series); with SIX6 [11], 10.2 upbm affinity estimate (log intensity, higher = more binding, comparable within an allelic series); in the test with SIX6 [12] it was 10.5 upbm affinity estimate (log intensity, higher = more binding, comparable within an allelic series). In the test with SIX6 [13], the binding signal was 10.5 upbm affinity estimate (log intensity, higher = more binding, comparable within an allelic series).

Take AGTATCAT: the binding signal with SIX6 [1] was 11.5 upbm affinity estimate (log intensity, higher = more binding, comparable within an allelic series); with SIX6 [2], 10.5 upbm affinity estimate (log intensity, higher = more binding, comparable within an allelic series); with SIX6 [3] it was 11.5 upbm affinity estimate (log intensity, higher = more binding, comparable within an allelic series); with SIX6 [4], 9.89 upbm affinity estimate (log intensity, higher = more binding, comparable within an allelic series); with SIX6 [5], 10.9 upbm affinity estimate (log intensity, higher = more binding, comparable within an allelic series); in the test with SIX6 [6], 11 upbm affinity estimate (log intensity, higher = more binding, comparable within an allelic series). The binding signal with SIX6 [7] is 10.6 upbm affinity estimate (log intensity, higher = more binding, comparable within an allelic series); with SIX6 [8] it was 11.5 upbm affinity estimate (log intensity, higher = more binding, comparable within an allelic series); with SIX6 [9], 11.4 upbm affinity estimate (log intensity, higher = more binding, comparable within an allelic series); with SIX6 [10], 11.4 upbm affinity estimate (log intensity, higher = more binding, comparable within an allelic series); with SIX6 [11], 11.3 upbm affinity estimate (log intensity, higher = more binding, comparable within an allelic series); with SIX6 [12], 11.2 upbm affinity estimate (log intensity, higher = more binding, comparable within an allelic series). The binding signal with SIX6 [13] was 11.2 upbm affinity estimate (log intensity, higher = more binding, comparable within an allelic series).

As for CAGGTATC, the binding signal in the test with SIX6 [1] is 10.9 upbm affinity estimate (log intensity, higher = more binding, comparable within an allelic series); with SIX6 [2] it was 10.2 upbm affinity estimate (log intensity, higher = more binding, comparable within an allelic series); in the test with SIX6 [3], 10.9 upbm affinity estimate (log intensity, higher = more binding, comparable within an allelic series); in the test with SIX6 [4], 9.6 upbm affinity estimate (log intensity, higher = more binding, comparable within an allelic series); in the test with SIX6 [5] it was 10.5 upbm affinity estimate (log intensity, higher = more binding, comparable within an allelic series); with SIX6 [6], 10.7 upbm affinity estimate (log intensity, higher = more binding, comparable within an allelic series). Moreover, the binding signal with SIX6 [7] was 10.2 upbm affinity estimate (log intensity, higher = more binding, comparable within an allelic series); with SIX6 [8], 11.1 upbm affinity estimate (log intensity, higher = more binding, comparable within an allelic series); with SIX6 [9] it was 11.1 upbm affinity estimate (log intensity, higher = more binding, comparable within an allelic series); with SIX6 [10], 11 upbm affinity estimate (log intensity, higher = more binding, comparable within an allelic series); in the test with SIX6 [11], 10.6 upbm affinity estimate (log intensity, higher = more binding, comparable within an allelic series); in the test with SIX6 [12], 10.9 upbm affinity estimate (log intensity, higher = more binding, comparable within an allelic series). Also, the binding signal in the test with SIX6 [13] is 10.7 upbm affinity estimate (log intensity, higher = more binding, comparable within an allelic series).
